# Measured potencies and affinities stand elsewhere. Records with an inconclusive call do not appear. Active and inactive are the calls of the source.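 Rule for the calls: active = signal loss with fitted half-maximal concentration at or below twice the top valid tested dose in every test run; inconclusive = runs disagree, flat 30 to 70% signal loss, or poor fit; inactive = all runs flat, opposite direction, or potency beyond limit.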
# Assay: HEK293T cytotoxicity, dose response, cytotoxicity control for miR-122 modulator project, cell-based, inhibitor set, cherry-pick, set 2 (AID 720697);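 note: 0% = median of neutral control wells and -100% = MG132 positive control wells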
# Conditions: HEK293T viability, CellTiter-Glo luminescence, 48 h; series mostly up to 26 µM
SMILES,outcome,"activity change, negative = cytotoxicity"
c1cnc(N2CCN(Cc3c[nH]c4ccccc34)CC2)nc1,inactive,–
COc1ccc(S(=O)(=O)Nc2ccc3c(c2)CC(=O)N([C@@H](C)CO)C[C@@H](C)[C@H](CN(C)Cc2ccc(-c4ccccc4)cc2)O3)cc1,inactive,–
O=C(Nc1ncc(Cc2cccc(C(F)(F)F)c2)s1)c1ccc(-c2cccc([N+](=O)[O-])c2)o1,–,-25.5% [at 6 µM] (inactive)
CCC(=O)Nc1ccc2c(c1)C(=O)N(C)[C@@H]1CC[C@H](CC(=O)Nc3cccc(OC)c3)O[C@@H]1CO2,inactive,–
O=c1c2cc(N3CCOCC3)ccc2[nH]c(=S)n1CCCN1CCCC1,inactive,–
Cc1ccc(-n2ncc(C(=O)Nc3cc(Cl)ccc3C)c2C2CCNCC2)cc1C,inactive,–
COc1ccc(NC(=O)Cn2nnc(C(=O)NCc3ccccc3OC)c2N)cc1Cl,inactive,–
CC(=O)N1[C@H](CO)[C@@H](c2ccccc2)[C@H]1CN(CC(C)C)C(=O)c1ccccn1,inactive,–
CN1C(=O)c2cc(NC(=O)c3cccs3)ccc2OC[C@@H]2O[C@@H](CC(=O)N3CCOCC3)CC[C@H]21,inactive,–
C[C@H](CO)N1C[C@H](C)[C@@H](CN(C)Cc2ccc(-c3ccccc3)cc2)Oc2ncc(C#CCN(C)C)cc2C1=O,inactive,–
COc1cccc(-c2ccc3c(c2)O[C@H](CN(C)C(=O)C2CCOCC2)[C@H](C)CN([C@@H](C)CO)S3(=O)=O)c1,inactive,–
O=C(Nc1ccc(CN2CCOCC2)cc1)c1ccc(-c2ccc(Cl)cc2Cl)o1,inactive,–
O=C(CC(F)(F)F)N1C[C@H]2[C@@H](c3ccccc31)[C@H](CO)N2C(=O)Cc1cccnc1,inactive,–
CC(=O)c1ccc(Nc2nc3ccc(C)cc3n3cnnc23)cc1,inactive,–
CCCNC(=O)C[C@H]1CC[C@@H]2[C@H](COc3ccc(NC(=O)c4cccs4)cc3C(=O)N2C)O1,inactive,–
CN1C(=O)c2cc(NC(=O)Nc3ccc(Cl)cc3)ccc2OC[C@H]2O[C@H](CC(=O)NCCN3CCCCC3)CC[C@H]21,inactive,–
Cc1ccccc1-c1ccc([C@@H]2[C@H](CO)N3CCCCN(C(=O)Nc4cccc(F)c4)C[C@@H]23)cc1,inactive,–
C/C=C/c1ccc([C@H]2[C@@H](CO)N(Cc3ccccn3)[C@H]2CNC(=O)CC)cc1,inactive,–
COC(=O)C[C@H]1CC[C@@H]2[C@@H](COc3ccc(NC(=O)Nc4ccc(Cl)cc4)cc3C(=O)N2C)O1,inactive,–
COC(=O)C[C@H]1CC[C@H]2[C@H](COc3ccc(NS(=O)(=O)c4ccc(F)cc4)cc3C(=O)N2C)O1,inactive,–

SMILES,outcome,"activity change, negative = cytotoxicity"
CNC(=O)C[C@H]1CC[C@@H]2[C@H](COc3ccc(NC(=O)c4ccccc4OC)cc3C(=O)N2C)O1,inactive,–
COCC(=O)N(C[C@@H]1N[C@H](CO)[C@H]1c1ccc(C2=CCCC2)cc1)C(C)C,inactive,–
CCC(=O)N(C)C[C@@H]1[C@H](c2ccc(-c3ccccc3F)cc2)[C@H](CO)N1C(C)=O,inactive,–
CN1C(=O)c2cc(NC(=O)Nc3cccc(Cl)c3)ccc2OC[C@@H]2O[C@H](CC(=O)NCCc3ccncc3)CC[C@H]21,inactive,–
CCC(=O)N(C)C[C@H]1Oc2cc(C#CC3CCCCC3)ccc2S(=O)(=O)N([C@@H](C)CO)C[C@H]1C,inactive,–
O=C(NCC(c1cccnc1)N1CCOCC1)NC1CCCCC1 (centres undefined),inactive,–
CN1C(=O)c2cc(NC(=O)c3cccc(F)c3)ccc2OC[C@H]2O[C@H](CC(=O)NC3CCC3)CC[C@H]21,inactive,–
Cc1cccc(NC(=O)C[C@H]2CC[C@H]3[C@@H](COc4ccc(NC(=O)NC(C)C)cc4C(=O)N3C)O2)c1,inactive,–
C[C@H]1CN([C@@H](C)CO)C(=O)c2cc(C#Cc3cccnc3)cnc2O[C@H]1CN(C)S(=O)(=O)c1ccccc1F,inactive,–
O=C(c1cccnc1)N1C[C@H]2[C@@H](c3ccccc31)[C@H](CO)N2C(=O)Nc1ccccc1,inactive,–
CN1C(=O)c2cc(NC(=O)c3ccc(C(F)(F)F)cc3)ccc2OC[C@H]2O[C@H](CC(=O)O)CC[C@@H]21,inactive,–
COc1cccc(CNC(=O)C[C@@H]2CC[C@@H]3[C@H](COc4ccc(NC(C)=O)cc4C(=O)N3C)O2)c1,inactive,–
CN(c1ccccc1)S(=O)(=O)c1ccc(C(=O)Nc2cccc(S(=O)(=O)N3CCOCC3)c2)cc1,inactive,–
COc1cc(C(=O)Nc2ccc(S(=O)(=O)N3CCCCC3C)cc2)cc(OC)c1OC (centres undefined),inactive,–
C/C=C/c1ccc2c(c1)O[C@H](CN(C)C(=O)Cc1cccnc1)[C@H](C)CN([C@H](C)CO)S2(=O)=O,inactive,–
O=C(c1ccc(CNc2c(NC3CCCCC3)c(=O)c2=O)cc1)N1CCc2ccccc21,inactive,–
Cc1cccc(-n2ncc(Cl)c(Cl)c2=O)c1,–,-3.19% [at 6 µM] (inactive)
CN1C(=O)c2cc(NC(=O)Cc3ccccc3)ccc2OC[C@H]2O[C@H](CC(=O)O)CC[C@H]21,inactive,–
CCC(=O)N1[C@H](CO)[C@@H](c2ccccc2)[C@H]1CN(C(C)C)S(C)(=O)=O,inactive,–

# From PubChem BioAssay AID720697 (Broad Institute, 2013)
